Records with an inconclusive call do not appear. Active and inactive are the calls of the source. Unless noted, calls come from the whole dose curve; as a rule, active = well fitted curve in the direction sought with a large enough effect in the repeat runs; inconclusive = weak or mixed curves; inactive = no such curve, though single readings can be large; an effect the other way counts as inactive or inconclusive.
Columns and labels:
[1] = qHTS assay to identify small molecule agonists of the peroxisome proliferator-activated receptor delta (PPARd) signaling pathway - cell viability counter screen (AID 743211); note: nearly all actives have a fitted effect of over 55% in size
Outline: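 Counter screen for cytotoxicity run in parallel with the PPARd reporter screen. Beta-lactamase reporter HEK293H cells exposed to compounds 17 h; ATP-based CellTiter-Glo luminescence quantified viability.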

[2] = qHTS assay to identify small molecule antagonists of the peroxisome proliferator-activated receptor delta (PPARd) signaling pathway - cell viability counter screen (AID 743213); note: nearly all actives have a fitted effect of over 50% in size
Outline: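 Viability counter-screen, qHTS format: PPARd-bla HEK293H, L165041 300 nM final, 17 h compound exposure at 37 C, CellTiter-Glo luminescence after 30 min RT.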

[3] = qHTS assay to identify small molecule agonists of the farnesoid-X-receptor (FXR) signaling pathway - cell viability counter screen (AID 743218); note: nearly all actives have a fitted effect of over 45% in size
Outline: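 Viability of FXR-bla HEK 293T cells is measured by ATP-based CellTiter-Glo luminescence following 16 h compound treatment at 37 C and a prior 2 h room-temperature beta-lactamase substrate step.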

[4] = qHTS assay to identify small molecule antagonists of the farnesoid-X-receptor (FXR) signaling pathway - cell viability counter screen (AID 743221; active = well fitted cell-killing curve with a large enough effect in the repeat runs, not every such curve was filed as active; note: nearly all actives have a fitted effect of over 50% in size)
Outline: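 Multiplexed counter screen: viability of FXR-bla HEK 293T cells under agonist stimulation by chenodeoxycholic acid (50 uM, final) and test compound for 16 h at 37 C, measured by CellTiter-Glo luminescence in the reporter wells.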

[5] = qHTS assay to identify small molecule agonists of the vitamin D receptor (VDR) signaling pathway - cell viability counter screen (AID 743224); note: series mostly up to about 63 µM; nearly all actives have a fitted effect of over 50% in size
Outline: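 Compounds were pin-transferred onto VDR-bla cells plated 4 h earlier; following 16 h incubation at 37C, cell viability was quantified by CellTiter-Glo luminescence after 30 min at room temperature.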

[6] = qHTS assay to identify small molecule antagonists of the retinoid-related orphan receptor gamma (ROR-gamma) signaling pathway - cell viability counter screen (AID 1159520); note: nearly all actives have a fitted effect of over 50% in size
Outline: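 Tet-on ROR gamma CHO cells were given compounds for 2 hr, then doxycycline hyclate at 1 uM final, and incubated 16 hr at 37 C. Viability was measured as ATP content by CellTiter-Glo luminescence.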

[7] = qHTS assay to identify small molecule agonists of the AP-1 signaling pathway - cell viability counter screen (AID 1159525; calls by dose curve; note: nearly all actives have a fitted effect of over 55% in size)
Outline: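 Same-well cytotoxicity counter screen of the Tox21 10K library in ME-180 cells. The readout is ATP-dependent luminescence after 5 h compound treatment. Data are normalised to DMSO and tetra n-octyl ammonium bromide controls.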

[8] = qHTS assay to identify small molecule agonists of the AP-1 signaling pathway (AID 1159526; calls by dose curve)
[9] = target: Peroxisome proliferator-activated receptor delta (Homo sapiens) (UniProt Q03181); test: qHTS assay to identify small molecule agonists of the peroxisome proliferator-activated receptor delta (PPARd) signaling pathway (AID 743212; calls by dose curve)
Chain of Peroxisome proliferator-activated receptor delta (Homo sapiens) (Q03181 whole entry, looked up): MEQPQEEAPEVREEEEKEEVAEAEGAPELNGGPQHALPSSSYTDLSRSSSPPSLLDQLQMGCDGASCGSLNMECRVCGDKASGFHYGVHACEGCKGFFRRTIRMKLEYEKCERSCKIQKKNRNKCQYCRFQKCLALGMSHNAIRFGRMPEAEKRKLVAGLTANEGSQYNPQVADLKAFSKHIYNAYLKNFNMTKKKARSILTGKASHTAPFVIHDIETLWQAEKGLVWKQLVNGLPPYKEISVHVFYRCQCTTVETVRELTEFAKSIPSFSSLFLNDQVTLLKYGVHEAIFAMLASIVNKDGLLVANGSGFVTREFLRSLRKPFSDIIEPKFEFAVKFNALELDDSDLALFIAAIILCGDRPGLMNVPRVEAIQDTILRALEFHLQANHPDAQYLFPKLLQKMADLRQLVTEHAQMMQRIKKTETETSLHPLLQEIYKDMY
Outline: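 Read-out: beta-lactamase FRET fluorescence after 2 h room-temperature incubation with LiveBLAzer B/G substrate. Cells were HEK293H carrying a UAS-bla reporter for PPARd, treated at 37 C with DMSO-dissolved compounds.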

[10] = target: Peroxisome proliferator-activated receptor delta (Homo sapiens) (UniProt Q03181); test: qHTS assay to identify small molecule antagonists of the peroxisome proliferator-activated receptor delta (PPARd) signaling pathway (AID 743215; active = well fitted inhibition curve with a large enough effect in the signal ratio in the repeat runs, not every such curve was filed as active; the % refers to the signal ratio;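 note: cells stimulated with agonist L165041 at 300 nM final during compound exposure; series mostly up to about 62 µM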)
Outline: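 Plated HEK293H PPARd-bla cells rested 5 h at 37 C and 5% CO2. Compound, then agonist L165041 at 300 nM final, was added; 17 h at 37 C followed. Substrate loading, 2 h room temperature, fluorescence measured.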

[11] = target: Vitamin D3 receptor (Homo sapiens) (UniProt P11473); test: qHTS assay to identify small molecule antagonists of the vitamin D receptor (VDR) signaling pathway (AID 743223; active = well fitted inhibition curve with a large enough effect in the signal ratio in the repeat runs, not every such curve was filed as active; the % refers to the signal ratio)
Chain of Vitamin D3 receptor (Homo sapiens) (P11473 whole entry, looked up): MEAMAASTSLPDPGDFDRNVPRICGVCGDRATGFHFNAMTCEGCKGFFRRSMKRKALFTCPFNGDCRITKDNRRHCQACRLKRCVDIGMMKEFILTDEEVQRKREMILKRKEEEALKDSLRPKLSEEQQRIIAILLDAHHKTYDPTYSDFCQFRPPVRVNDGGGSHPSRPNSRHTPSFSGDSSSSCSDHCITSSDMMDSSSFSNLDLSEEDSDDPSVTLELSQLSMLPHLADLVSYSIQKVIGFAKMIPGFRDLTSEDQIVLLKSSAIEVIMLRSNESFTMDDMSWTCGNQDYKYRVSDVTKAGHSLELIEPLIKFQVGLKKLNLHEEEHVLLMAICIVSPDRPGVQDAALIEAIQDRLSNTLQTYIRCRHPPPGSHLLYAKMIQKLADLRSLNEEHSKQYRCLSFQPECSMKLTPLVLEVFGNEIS
Outline: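 Cells carrying a VDR-driven beta-lactamase reporter (VDR-bla) were co-treated with compound and 3 nM final 1alpha,25-dihydroxyvitamin D3 for 16 h at 37C; reporter activity was measured as FRET substrate fluorescence after 2 h at room temperature.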

[12] = qHTS assay to identify small molecule antagonists of the vitamin D receptor (VDR) signaling pathway - cell viability counter screen (AID 743225); note: nearly all actives have a fitted effect of over 50% in size
Outline: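 HEK293T VDR-bla; cpd + 1a,25-(OH)2D3 3 nM final, 16 h 37C/5% CO2; B/G FRET substrate 2 h RT; then CellTiter-Glo 30 min RT, luminescence.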

[13] = qHTS assay to identify small molecule agonists of the endoplasmic reticulum stress response signaling pathway - cell viability counter screen (AID 1159517; calls by dose curve)
Outline: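 Steps: seed 1,500 ESRE-bla HeLa cells per well; incubate overnight at 37 C, 5% CO2; add compounds in DMSO for 5 hr; run FRET substrate 2 hr RT; add CellTiter-Glo, wait 30 min, read luminescence.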

[14] = target: Nuclear receptor ROR-gamma (Homo sapiens) (UniProt P51449); test: qHTS assay to identify small molecule antagonists of the retinoid-related orphan receptor gamma (ROR-gamma) signaling pathway (AID 1159521)
Outline: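 Cells were plated, rested 4 h at 37 C, exposed to compounds for 2 h, then given 1 uM final doxycycline hyclate to induce RORγ expression. After 16 h, ONE-Glo luminescence from the ROR response element reporter was measured.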

[15] = target: Bile acid receptor (Homo sapiens) (UniProt Q96RI1); test: qHTS assay to identify small molecule antagonists of the farnesoid-X-receptor (FXR) signaling pathway (AID 743217; active = well fitted inhibition curve with a large enough effect in the signal ratio in the repeat runs, not every such curve was filed as active; the % refers to the signal ratio)
Chain of Bile acid receptor (Homo sapiens) (Q96RI1 whole entry, looked up): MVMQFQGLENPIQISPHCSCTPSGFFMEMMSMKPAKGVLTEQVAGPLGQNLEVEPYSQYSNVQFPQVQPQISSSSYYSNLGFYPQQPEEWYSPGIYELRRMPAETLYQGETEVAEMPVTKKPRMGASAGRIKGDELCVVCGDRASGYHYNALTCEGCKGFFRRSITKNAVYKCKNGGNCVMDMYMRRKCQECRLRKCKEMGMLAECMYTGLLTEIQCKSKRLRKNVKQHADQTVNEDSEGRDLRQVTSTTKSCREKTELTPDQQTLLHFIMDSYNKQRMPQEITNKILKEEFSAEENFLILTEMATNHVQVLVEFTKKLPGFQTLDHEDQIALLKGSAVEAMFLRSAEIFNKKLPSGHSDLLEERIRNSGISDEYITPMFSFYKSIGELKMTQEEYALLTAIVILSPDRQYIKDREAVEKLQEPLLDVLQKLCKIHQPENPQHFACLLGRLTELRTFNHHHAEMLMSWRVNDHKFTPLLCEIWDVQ
Outline: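 Screen of the Tox21 10K library in quantitative HTS format using FXR-UAS-bla HEK 293T reporter cells. Agonist chenodeoxycholic acid, 50 uM final, added with compounds; 16 h incubation at 37 °C; beta-lactamase FRET fluorescence measured.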

[16] = target: Bile acid receptor (Homo sapiens) (UniProt Q96RI1); test: qHTS assay to identify small molecule agonists of the farnesoid-X-receptor (FXR) signaling pathway (AID 743220; active = well fitted activation curve with a large enough effect in the signal ratio in the repeat runs, not every such curve was filed as active; the % refers to the signal ratio)
Outline: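 FXR-UAS-bla HEK 293T cells carrying a UAS-driven beta-lactamase reporter were plated for 5 h at 37C/5% CO2, then exposed to DMSO-dissolved Tox21 10K compounds for 16 h at 37C. A LiveBLAzer B/G FRET substrate was loaded for 2 h at room temperature before fluorescence reading.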

[17] = qHTS assay to identify small molecule agonists of the endoplasmic reticulum stress response signaling pathway (AID 1159516; active = well fitted activation curve with a large enough effect in the signal ratio in the repeat runs, not every such curve was filed as active; the % refers to the signal ratio)
Outline: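 Using a HeLa line with an ESRE-driven beta-lactamase gene, agonist activity was measured by FRET substrate fluorescence (460 and 530 nm emission) after cells were treated with compounds for 5 hr at 37 C and 5% CO2.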

[18] = target: Retinoic acid receptor RXR-alpha (Homo sapiens) (UniProt P19793); test: qHTS assay to identify small molecule agonists of the RXR signaling pathway (AID 1159527; calls by dose curve; note: nearly all actives have a fitted effect of over 35% in size)
Chain of Retinoic acid receptor RXR-alpha (Homo sapiens) (P19793 whole entry, looked up): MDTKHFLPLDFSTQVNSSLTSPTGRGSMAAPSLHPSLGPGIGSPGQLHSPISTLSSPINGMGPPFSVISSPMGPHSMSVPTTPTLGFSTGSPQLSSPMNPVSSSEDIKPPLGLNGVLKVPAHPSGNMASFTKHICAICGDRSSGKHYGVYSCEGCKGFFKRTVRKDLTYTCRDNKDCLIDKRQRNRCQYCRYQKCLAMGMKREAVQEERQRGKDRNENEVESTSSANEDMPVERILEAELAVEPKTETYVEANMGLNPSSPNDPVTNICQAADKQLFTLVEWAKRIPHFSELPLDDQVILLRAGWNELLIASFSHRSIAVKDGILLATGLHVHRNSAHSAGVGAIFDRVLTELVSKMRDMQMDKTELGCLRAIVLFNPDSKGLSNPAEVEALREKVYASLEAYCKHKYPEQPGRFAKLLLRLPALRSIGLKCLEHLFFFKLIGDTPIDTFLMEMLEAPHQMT
Outline: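 Cells plated at 2,000/well, rested 5 hr at 37 C, pin-dosed with DMSO compound solutions, incubated 16 hr, then loaded with B/G FRET substrate for 2 hr at RT before dual-emission fluorescence reading.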

[19] = target: Vitamin D3 receptor (Homo sapiens) (UniProt P11473); test: qHTS assay to identify small molecule agonists of the vitamin D receptor (VDR) signaling pathway (AID 743222; calls by dose curve)
Outline: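 Fluorescence from cleaved LiveBLAzer B/G FRET substrate served as readout. VDR-bla cells had been treated 16 h at 37C with test compounds in DMSO, following a 4 h settling period, and substrate was loaded for 2 h at RT.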

Measured: Potency

CCC(C)[O-].CCC(C)[O-].CCOC(=O)/C=C(/C)[O-].[Al+3]
inactive: [1] | [2] | [3] | [4] | [5] | [6] | [7] | [8]

O=C(O)Cc1ccc2c(c1)C(=O)c1ccccc1CO2
not listed: [2] | [15] | [16] | [17] | [18] | [19]
inactive: all other assays above

CCC(=O)OC(=O)CC
not listed: [3] | [9] | [11] | [12] | [13] | [18] | [19]
inactive: all other assays above

O=C1CCc2cc(OCCCCc3nnnn3C3CCCCC3)ccc2N1
not listed: [9] | [13] | [18] | [19]
inactive: all other assays above

O=C(/C=C/c1ccc(O)c(O)c1)O[C@@H](C(=O)O)[C@@H](OC(=O)/C=C/c1ccc(O)c(O)c1)C(=O)O
not listed: [2] | [9] | [12] | [13] | [14] | [19]
inactive: all other assays above

CCCC(=O)OC(C)(C)Cc1ccccc1
inactive: [1] | [2] | [19] | [5] | [17] | [6] | [14] | [7] | [8] | [18]
